RORgamma inh: ROR gamma (mouse) transcription inhibition; P51450; Potency, µM (top dose mostly 53.6 µM), inactives show at the highest dose activity change, negative = inhibition, usual class: inhibitors; 310,000 tested, 5.4% active; Drosophila S2 Gal4-RORgamma UAS-luciferase reporter, 20 h; further: on the % scale 0 is the no-effect control and ±100 the full control effect; nearly all actives have a fitted effect of over 60% in size
Target sequence (P51450 whole entry, looked up, the tested form may be a part): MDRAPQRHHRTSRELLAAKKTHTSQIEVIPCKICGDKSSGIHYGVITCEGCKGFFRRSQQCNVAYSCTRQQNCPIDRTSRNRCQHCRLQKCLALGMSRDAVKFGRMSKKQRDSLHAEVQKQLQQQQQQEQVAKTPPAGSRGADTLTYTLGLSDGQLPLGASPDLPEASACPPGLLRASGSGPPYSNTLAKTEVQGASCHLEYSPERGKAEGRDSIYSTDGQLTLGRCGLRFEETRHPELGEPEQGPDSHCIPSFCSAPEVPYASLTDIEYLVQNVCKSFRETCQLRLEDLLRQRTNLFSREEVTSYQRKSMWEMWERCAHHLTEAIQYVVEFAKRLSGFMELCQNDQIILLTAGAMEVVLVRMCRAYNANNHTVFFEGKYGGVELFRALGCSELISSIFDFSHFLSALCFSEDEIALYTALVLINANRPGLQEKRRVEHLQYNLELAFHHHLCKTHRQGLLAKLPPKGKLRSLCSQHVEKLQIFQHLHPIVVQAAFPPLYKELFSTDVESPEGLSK
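In this cell-based reporter format, copper sulfate (700 uM final) drives Gal4–ROR gamma fusion expression from a metallothionein promoter in Drosophila Schneider cells; compounds preincubated 1 hr, reporter read after 20 hr at ambient temperature.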
ATXN2 expr inh: ATXN2 expression inhibition; 360,000 tested, 0.72% active; Potency, µM (titrated, usually from 57 µM), for the others: at the top dose activity change, negative = inhibition, usual class: inhibitors; HEK-293 ATXN2-luciferase reporter, luminescence, 24 h; further: on the % scale 0 is the no-effect control and ±100 the full control effect; nearly all actives have a fitted effect of over 55% in size
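qHTS (up to 57 uM final) was run with 24 h compound exposure of reporter cells at 37 °C. Each well was multiplexed: SteadyGlo luminescence measured ATXN2-luciferase expression after a fluorogenic Gly-Phe-AFC viability readout (25 uM final).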
VP16 counter: inhibits Gal4-VP16 luciferase reporter, ROR gamma counter-screen. Potency, µM (doses to about 53.6 µM), without a hit: at the top dose activity, negative = inhibition, hits mostly inhibitors. AID 2546. 310,000 tested, 3.5% active. Drosophila S2 Gal4-VP16 UAS-luciferase, luminescence, 20 h;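 further: Gal4-VP16 expression switched on by copper sulfate through the metallothionein promoter; on the % scale 0 is the no-effect control and ±100 the full control effect; nearly all actives have a fitted effect of over 50% in size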
HepG2 viability: HepG2 cytotoxicity, counter-screen for TGF-b inhibitors; HepG2 CAGA-GFP viability, ATP luminescence, 18 h; Potency, µM (top dose mostly 46.1 µM), for inactives: top-dose activity change, negative = cytotoxicity, actives largely listed as cytotoxic; 410,000 tested, 0.76% active; AID 588856
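HepG2 CAGA-GFP cells (1000/well, DMEM with 1% FBS) received compound, then TGF-beta at 500 pg/mL final, and were incubated 18 hours at 37 degrees C. Viability was read by CellTiter-Glo luminescence. Media-only wells were set as complete cell-killing and DMSO as no toxicity.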
TGFb SMAD3 inh: TGF-b pathway inhibition; HepG2 CAGA-GFP TGF-b/SMAD3 reporter, GFP fluorescence, 18 h; TGF-beta stimulated, 500 pg/mL final; Potency, µM (series often up to 46.1 µM), for inactives: top-dose activity, negative = inhibition, hits mostly inhibitors; 410,000 tested, 1.2% active; AID 588855; further: on the % scale 0 is the no-effect control and ±100 the full control effect; nearly all actives have a fitted effect of over 65% in size
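Per well, imaged GFP fluorescence of HEPG2 CAGA-GFP cells gives the signal; cells get compound, then TGF-beta (500 pg/mL final), 18 h at 37 degrees C; %Activity versus -TGF-beta and +DMSO controls.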
S2 tox: cell viability loss in ATXN counter-screen; Potency, µM (doses to about 56.7 µM), most hits filed as cytotoxic; S2 cells (HEK-293 line with an ATXN2-luciferase reporter) viability, CellTiter-Fluor protease fluorescence, 24 h; 400,000 tested, 0.49% active; further: nearly all actives have a fitted effect of over 40% in size
Numbers without * were called inactive; i = inactive; u = inconclusive; x = not tested or not shown; [ ] = another dose, or the depositor's remark. The list is not random: actives were taken first. Their share in the collection is about 6.3%. The call rests on the fitted dose curve; in most records, active means well fitted curve in the direction sought with a large enough effect; inconclusive means small, poorly fitted or top-dose-only effect, or another doubt; inactive means no such curve, though single readings can be large; an effect the other way counts as inactive or inconclusive. Potency means the concentration at half of the fitted maximal effect.

SMILES | RORgamma inh | ATXN2 expr inh | VP16 counter | HepG2 viability | TGFb SMAD3 inh | S2 tox
Cc1cc(Cl)c(S(=O)(=O)N2CCCCCC2)cc1OCC(=O)NC1CCCCC1 | -26% | x | -12% | 12% | -20% | x
CCCn1c(=O)c2ccccc2n2c(=S)[nH]nc12 | -9% | 0% | -6% | 1% | 0% | i
CC(=O)/C(=N\Nc1ccccc1Cl)Sc1nnc(-c2ccccc2)n1-c1ccccc1 | 10µM* | -5% | u | 1% | 9% | i
CC(C)(C)C(=O)NC(=S)Nc1sc2c(c1C#N)CCCCC2 | 7.1µM* | 16% | 14µM* | -30% | -14% | i
FC(F)(F)c1cccc(NC(=S)NNC(=S)Nc2cccc(C(F)(F)F)c2)c1 | -12% | x | -29% | x | x | x
Cc1ccc(NC(=O)CN2C(=O)NC(Cc3c[nH]c4ccccc34)C2=O)cc1S(=O)(=O)N1CCCCC1 (configuration not stated) | 9% | -24% | 2% | -7% | 10µM* | u
COc1ccc(-c2c[n+](CC(=O)OC3CC(C)CCC3C(C)C)c3n2CCC3)cc1 (configuration not stated) | u | u | 7.9µM* | -31% | 20µM* | u
O=c1c(-c2ccc(O)cc2)coc2cc(O)cc(O)c12 | u | 93% | 5% | -6% | 28% | i
CN1CCN(NC(=O)c2cc(-c3cccc(Cl)c3)nc3ccccc23)CC1 | u | -9% | -26% | -41% | 4% | u
CCOC(=O)c1c(NC(=S)Nc2cccnc2)sc(C)c1C | 13µM* | -21% | u | 3% | -2% | i
COc1cc(C(CCN2CCOCC2)c2c(OC)cc(OC)c3c(-c4ccccc4)cc(=O)oc23)cc(OC)c1OC (configuration not stated) | u | -22% | -1%[40.7 µM] | 11µM* | u | u
Cc1cc(C(F)(F)F)nn1CC(=O)NNC(=S)Nc1ccc(F)cc1 | 22% | 2% | 10% | 11% | 4% | i
CSc1nc(Nc2ccc(C)cc2)c(C#N)c(-c2ccccc2)n1 | x | 7% | x | 7% | 3% | i
C=CCn1c(=O)n(C2OC(CO)C(O)C2O)c2nc(N)[nH]c(=O)c21 (configuration not stated) | -7% | x | -8% | x | x | x
COc1ccc(/C=N/NC(=O)c2cccc([N+](=O)[O-])c2)cc1OS(=O)(=O)c1ccc(C)cc1 | 4µM* | -25% | u | 9% | 0% | u
CC(C)c1cnn2c(NCc3ccccc3)cc(N[C@@H](CO)[C@H](O)CO)nc12 | x | 0.27µM* | x | x | x | x
C[C@H](CO)N1C[C@H](C)[C@H](CN(C)Cc2ccncc2)Oc2ccc(NC(=O)Nc3ccc(C(F)(F)F)cc3)cc2CC1=O | x | u | x | -59% | 13µM* | 28µM*
COc1ccc2nc(NC(=O)c3cccc(OCc4c(C)noc4C)c3)sc2c1 | 11µM* | -36% | u | -5% | -21% | u
Nc1c(Br)cc(C=O)cc1Br | x | x | x | -5% | 4% | x
O=C(NC(=S)Nc1cccc2c(O)cccc12)c1ccccc1[N+](=O)[O-] | u | -4% | u | -1% | -8% | i
NNC(=S)NCc1ccc2c(c1)OCO2 | 7.9µM* | -6% | 8.9µM* | -1% | -8% | i
Cc1ccc(S(=O)(=O)CC(=O)Nc2ccccn2)cc1 | -14% | 16% | 3% | -6% | -3% | i
CC(=O)NCCNc1nc2c(-c3cccc(C)c3)nnn2c2ccc(Cl)cc12 | x | -2% | x | 7% | -8% | i
O=S(=O)(c1ccc(Br)cc1)N1CCN(c2nc(-c3cccs3)nc3ccccc23)CC1 | x | x | x | 10% | 12% | x
CC(=O)OC[C@@H]1CN(Cc2cccc(C(F)(F)F)c2)C[C@H](n2cnc3c(NCc4ccco4)ncnc32)O1 | x | -17% | x | -18% | 1% | u
SMILES | RORgamma inh | ATXN2 expr inh | VP16 counter | HepG2 viability | TGFb SMAD3 inh | S2 tox
CN(Cc1ccccc1)c1cc2c(c3c1ccn3C)C1CCC2O1 (configuration not stated) | x | -27% | x | 2% | u | i
CCC(=O)NC(=S)Nc1ccc(Cl)cn1 | 2.8µM* | 16% | u | 1% | -2% | i
C/C(=N\Nc1nc(C)cc(-c2ccccc2)n1)c1ccc(C)o1 | 5µM* | u | 10µM* | -52% | -12% | i
CC(C)CC(=O)NC(=S)Nc1ccc(N2CCN(C(=O)c3cccs3)CC2)cc1 | 7.1µM* | u | 6.3µM* | 7% | u | u
COC(=O)c1cccc(Cn2cc([N+](=O)[O-])cn2)c1 | 0% | x | -1% | x | x | x
COc1ccc(-n2nc(C(=O)N(C)c3cc(C)ccc3C)c3c4ccccc4n(C)c3c2=O)cc1Cl | x | 4% | x | -10% | -19% | i
CCOc1ccc2cc(C#N)c(SCC(=O)OCc3ccccc3)nc2c1 | x | x | x | -22% | -1% | x
CN(c1ccccc1)S(=O)(=O)c1cccc(C(=O)Nc2ncn[nH]2)c1 | 8.9µM* | -8% | u | -8% | -2% | i
C=C(C)Cn1c(-c2ccncc2)n[nH]c1=S | 13µM* | -5% | -15% | 1% | 36% | i
COc1cc(CNCCSc2nnnn2C)cc(Cl)c1OCc1ccccc1 | x | -2% | x | -28% | -10% | i
CCC(C)NC(=S)NNC(=O)c1ccc(C(C)(C)C)cc1 (configuration not stated) | 10µM* | 9% | 8.9µM* | 6% | 12% | i
CN(Cc1ccccc1)C(=O)CSc1c2c(nc3ccc(Cl)cc13)CCCC2 | x | x | x | 22µM* | u | x
CC1CN(C(=S)NC(=O)c2ccco2)CC(C)O1 (configuration not stated) | 4µM* | 1% | 20µM* | -2% | u | i
Cc1cccc(C#Cc2ccccc2)n1 | 14µM* | 37% | u | -22% | 0% | i
COc1ccc(-n2c(=O)c3c4c(sc3n3c(=S)[nH]nc23)CCC4)cc1 | 11µM* | -1% | -13% | -22% | -14% | i
CCNC(=S)N/N=C(\C)c1ccc2ccccc2c1OC(F)F | 1.3µM* | u | 7.1µM* | -13% | u | u
COc1ccc(/C=C2/SC(=S)N(CCCC(=O)Nc3ccc(O)cc3)C2=O)cc1 | 0.28µM* | -7% | 1.4µM* | -20% | u | u
CC(C)N1CCC2(CC1)N=C(c1ccc3c(c1)OCO3)CC(c1cc(Cl)ccc1O)N2 (configuration not stated) | u | u | -8%[0.365 µM] | 11µM* | u | u
Cc1cc2ncc(-c3ccccc3)nc2cc1C | u | x | u | -12% | -20% | i
CCOc1ccc(C(=O)N/N=C(\c2ccccc2)c2ccccn2)cc1 | 0.2µM* | 7.9µM* | 0.056µM* | -37% | u | u
Cc1ccc(OCC(O)Cn2c(=N)n(CCN3CCCCC3)c3ccccc32)cc1 (configuration not stated) | -19% | 25µM* | -2% | 13µM* | u | u
CC(C)N(C(=O)CSc1cn(CC(=O)N2CCCCCC2)c2ccccc12)C(C)C | x | x | x | -24% | 13µM* | x
S=C1SCN(Cc2cccs2)CN1Cc1cccs1 | x | x | x | -85% | 13µM* | u
C=C1NN(Cc2ccc(OC)cc2)C(=O)N1c1ccccc1 | x | x | x | -2% | 0% | x
NC[C@H]1O[C@H](O[C@H]2[C@H](O)[C@@H](O[C@H]3O[C@H](CO)[C@@H](O)[C@H](N)[C@H]3O)[C@H](N)C[C@@H]2N)[C@H](O)[C@@H](O)[C@@H]1O | x | x | x | x | x | i

High-throughput results (PubChem)
